In the library only some 5.3% were active in any assay of this set; here they are far more common.
ALR inh = human ALR oxidase inhibition via reduced H2O2; AID 485317; 3.8% of 290,000 active; P55789; purified ALR, DTT oxidation, H2O2 HRP-luminol luminescence; inhibition, % (concentration not given with the values);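 active = mean replicate inhibition above about 79%, with every replicate also reaching it, limit read from the data; inconclusive = only one of the two criteria met; inactive = mean below limit and not every replicate reaching it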
Target sequence (P55789 whole entry, looked up): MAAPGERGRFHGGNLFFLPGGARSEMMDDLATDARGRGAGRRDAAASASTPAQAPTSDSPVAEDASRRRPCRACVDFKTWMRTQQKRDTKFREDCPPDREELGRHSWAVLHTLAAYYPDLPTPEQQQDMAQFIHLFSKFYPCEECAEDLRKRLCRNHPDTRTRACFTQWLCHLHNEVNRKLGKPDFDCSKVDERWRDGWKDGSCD
M18AAP inhibitor = blocks P. falciparum M18 aspartyl aminopeptidase. recombinant PfM18AAP, H-Glu-NHMec fluorogenic cleavage. inhibition, % at 7.35 µM. 1.2% of 290,000 active;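 active = inhibition above the campaign mean inhibition over all tested compounds plus 3 SD, cut at about 28% in these data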;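 also: 0% = plate median of test compound wells and 100% = 2 mM ZnCl2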
SUMO Mot1 rescue = inhibitors of SUMOylation pathway: yeast Mot1-301 growth rescue; S. cerevisiae Mot1-301 growth rescue, ATP luminescence, 38.5C; percent above DMSO median, 100 means doubled; growth rescue, % at 18.8 µM; 1% of 320,000 active; AID 2716;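 active = every valid replicate shows activation above 250% relative to neutral control wells; inactive = the rest, any valid replicate at or below 250%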;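 also: OY570 slx delta 5 strain wells were the positive control but not used for scaling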
HIF activator = HIF pathway transcriptional activation; U2OS HRE-luciferase reporter, luminescence; normalized: DMSO 0%, desferrioxamine 100%; AID 1910; activation, % at 7.5 µM (by protocol); 0.32% of 300,000 active;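 active = mean activation of at least 10% of the iron chelator positive control signal, with at least half of replicates also reaching 10%; inconclusive = mean and replicate majority disagree about reaching 10%; inactive = mean and most replicates under 10%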
Active calls of the source: *; ? = inconclusive; / = not tested or not shown.

SMILES | ALR inh | M18AAP inhibitor | SUMO Mot1 rescue | HIF activator
CC(=O)Nc1ccc(NC(=O)c2ccccc2N(C)S(=O)(=O)c2ccccc2)cc1 | / | -4.1 | 802.7 | -1.9
O=C(NCc1cccnc1)c1cccc(OC2CCN(Cc3ccc(CO)o3)CC2)c1 | 12.6 | -6.0 | 10.3 | -0.3
Cc1nc(N/C(N)=N/S(=O)(=O)c2ccc([N+](=O)[O-])cc2)nc2ccccc12 | -4.9 | 2.0 | 24.3 | -0.5
O=C1COc2ccc(C(=O)c3ccccc3)cc2CN1 | -0.8 | 2.5 | 303.9 | 0.0
COc1ccc(CCC(=O)Nc2sccc2C#N)cc1 | -9.1 | 0.8 | -4.5 | 3.1
CCOc1cc(-c2nc3ccccn3c2NCC2CCCO2)ccc1O (centres undefined) | 68.7 | 30.2* | 9.7 | 0.1
CC1(C)Cc2c(cnn2-c2ccccc2)C(NC(=O)CCCN2CCCCC2=O)C1 (centres undefined) | 9.0 | -7.0 | 160.4 | -0.1
COc1ccc(O)c(/C=N/NC(=S)Nc2cccc(S(=O)(=O)N(C)C)c2)c1 | 72.6 | 26.5 | -0.1 | 42.1*
Cc1cccc(/C=N/Nc2nncc3ccccc23)c1 | 96.5* | 5.4 | 8.2 | -2.1
O=C(Nc1nncs1)c1ccc2c(c1)OCO2 | -1.2 | 28.7* | -16.3 | 0.4
O=C(/C=C/c1cn(-c2ccccc2)nc1-c1ccccc1)Nc1ccc(C(=O)O)cc1 | / | -10.6 | -2.8 | 16.0*
COc1cc(C(=O)Oc2ccccc2/C=N/NC(=O)c2ccc(Cl)cc2)cc(OC)c1OC | -2.1 | 4.9 | -21.3 | 71.0*
O=C(Nc1nc(-c2ccc(F)cc2)cs1)c1cccc(N2C(=O)CCC2=O)c1 | -0.9 | 3.6 | -14.5 | 1.7
Cc1nnc(N/N=C/c2ccc(-c3ccccc3F)o2)n1N | 15.4 | 52.2* | -3.7 | 2.0
COc1ccc(-n2nnnc2/C=C\Nc2ccc(C)cc2)cc1 | -5.5 | 0.7 | -16.4 | -0.6
O=c1c2ccccc2c(=O)n(-c2ccccc2)n1CCCCBr | -8.3 | / | -12.6 | -0.9
CN(C)c1ccc(/C=N/NC(=O)c2ccnn2C)cc1 | 98.6* | -9.6 | 3.2 | 1.1
Cc1cc(C)c(S(=O)(=O)Nc2ccc(N(C)C)cc2)c(C)c1-n1cnnn1 | 99.0* | 16.6 | 191.1 | 1.1
Cc1ccccc1CN1C2=NCCN2c2ccccc21 | 98.8* | -5.6 | 24.9 | -1.5
O=C1OCC(CO)(CO)N=C1NNc1ccccc1Cl | 99.4* | 6.7 | 171.1 | 0.1
COc1cc(O)oc1C=Nc1ccc(Cl)cc1 | -10.2 | -9.3 | -18.5 | 0.1
Cc1ccc(CNC(=O)CS(=O)(=O)Cc2nc(-c3ccccc3F)oc2C)cc1 | -9.8 | 0.7 | -8.2 | -0.2
N#CCCN(CCC#N)S(=O)(=O)c1ccc(C(=O)Nc2nnc(C3=COCCO3)o2)cc1 | -17.0 | 4.5 | -1.6 | -0.3
Cc1ccc(NC(=S)N/N=C2\CCCCC2C)cc1 (centres undefined) | 0.0 | 10.3 | 140.5 | 2.6
CC(=O)Nc1ccc(C2=NN(c3ccccc3)C(c3ccccc3)C2)cc1 (centres undefined) | 95.8* | 7.4 | 238.9 | -9.8
SMILES | ALR inh | M18AAP inhibitor | SUMO Mot1 rescue | HIF activator
CCOc1ccc(OCC(=O)OCC(=O)NNC(=O)c2ccc([N+](=O)[O-])cc2)cc1 | -5.0 | / | 1.9 | 0.8
CCN1CC(c2ccccc2)C(c2ccc(Cl)cc2)=N1 (centres undefined) | 95.0* | -4.1 | 17.0 | 0.6
O=C(O)c1cc(N/N=C/c2ccc(-c3ccc(F)cc3)o2)ccc1Cl | 98.1* | -7.1 | 1.7 | 1.4
C/C(=N\Nc1nc(C(C)(C)C)cs1)c1ccccc1 | 98.4* | 8.0 | 36.4 | 3.9
O=C(C1CCOCC1)N1CCCC(N2CCN(c3ccc(F)cc3)CC2)C1 (centres undefined) | 94.3* | -4.0 | -30.0 | 0.2
O=C(CCc1ccc(O)cc1)N/N=C/c1coc2ccccc2c1=O | 78.9* | 15.4 | 33.5 | 0.3
Cc1cc(C)nc(NS(=O)(=O)c2ccc(NC(=O)Cc3ccccc3F)cc2)n1 | 99.0* | -4.5 | 1.3 | -1.1
C(#Cc1ccccc1)C[N+]1(CC#Cc2ccccc2)CCCC1 | 0.0 | -6.0 | 5.9 | -0.4
CCCOc1ccc(NC(=O)c2c(-c3ccccc3)noc2C)cc1 | 11.0 | 2.7 | 294.7 | /
O=C(OCC(=O)N1CCCC1=O)C1CCN(S(=O)(=O)c2ccc(Cl)c(C(F)(F)F)c2)CC1 | -3.9 | / | 7.7 | /
COc1ccc(-n2c(SCC3OCCO3)nc3c(sc(=S)n3-c3ccccc3)c2=O)cc1OC | -1.9 | -2.9 | 4.1 | -1.0
O=C(CCn1cnc2ccccc21)N/N=C/c1ccc(O)cc1 | 99.3* | 3.7 | -3.6 | -0.3
CCN(CC)c1ccc(CNC23CN4CN(CN(C4)C2)C3)cc1 | 98.1* | 6.5 | / | 0.4
CCCCNC(=O)Oc1ccc(C(=O)N2c3ccccc3NC(=O)C2C)cc1 (centres undefined) | -2.4 | 0.3 | 4.0 | -0.4
Clc1ccc(SCCOCCN2CCc3ccccc3C2)cc1 | -4.1 | -6.8 | 270.2* | 0.0
CCOc1ccc(CCNC(=O)c2cccc(S(=O)(=O)N3CCCCC3)c2)cc1OCC | -5.8 | / | -2.5 | -1.1
Cc1ccc([N+](=O)[O-])cc1NC(=S)NC(=O)C(C)(C)C | 2.8 | -19.6 | -9.0 | 0.1
Cc1nccc(-c2cc(-c3ccc(Cl)cc3Cl)no2)n1 | -1.6 | 0.2 | 328.4* | 3.1
CC(=O)NNc1nc(-c2ccccc2)cs1 | 11.2 | 22.7 | 16.4 | 0.2
Cc1csc(NC(=O)Cc2coc3cc(C)c(C(C)C)cc23)n1 | 88.7* | 15.1 | 11.4 | -0.2
C=C(c1ccccc1C)[n+]1ccccc1 | -16.0 | 1.3 | 7.6 | -4.0
COc1ccc(NC2CC(=O)N(c3cccc([N+](=O)[O-])c3)C2=O)cc1 (centres undefined) | 89.0* | 2.8 | 4.1 | 0.3
CCOc1ccccc1NC(C)C(=O)NC(=O)NC1CCCCC1 (centres undefined) | 87.8* | / | 14.3 | /
CCN(Cc1ccccc1)C(=O)COC(=O)c1cc(S(=O)(=O)Nc2ccccc2OC)ccc1O | -0.9 | / | 2.0 | /
COc1ccc([C@@H]2[C@@H]3C(=O)N(C(C)(C)C)C(=O)[C@@H]3[C@]3(C)C(=O)N(c4cccc(C)c4)C(=O)N23)cc1 | 0.1 | 5.0 | 280.4* | -1.4
SMILES | ALR inh | M18AAP inhibitor | SUMO Mot1 rescue | HIF activator
CC(Oc1ccc(F)cc1)C(=O)Nc1ccc(N2CCOCC2)cc1N1CCOCC1 (centres undefined) | ? | / | 10.5 | -0.4
O=C(O)c1ccccc1S(=O)CCO (centres undefined) | 0.6 | -8.0 | -16.8 | 0.2
O=S(=O)(Nc1cccc(-c2nc3cccnc3s2)c1)c1cccs1 | -3.4 | 4.0 | 19.3 | 0.7
Cc1ccc(N=C(N)N=C(N)N)cc1 | -5.4 | 0.9 | -20.5 | -0.2
N#CC(c1ccc(Cl)cc1)c1cccc(Cl)n1 (centres undefined) | -15.0 | -9.0 | 16.2 | 0.1
O=S(=O)(/C=C/c1ccccc1)Nc1ccc(N2CCOCC2)cc1 | 95.1* | -4.5 | 252.3 | 0.0
O=C(N/N=C/c1ccc(O)cc1O)c1ccncc1 | 25.0 | 17.4 | 8.4 | 0.5
COc1ccc(/C=C2/N=C(c3cccs3)OC2=O)cc1OC(C)C | 6.5 | 4.4 | 891.9* | 0.4
COc1cccc(CNC(=O)Nc2cccs2)c1 | 99.3* | 6.5 | 78.4 | 2.0
Cc1[nH]c2ccccc2c1C(c1ccncc1)N1CCN(c2ccccn2)CC1 (centres undefined) | 32.1 | -2.7 | 8.7 | -0.5
COC(CN(C(=O)CCl)C(C(=O)NC1CCCCC1)c1ccccc1C)OC (centres undefined) | 77.1* | -0.6 | 12.1 | -0.7
